Reference: PubChem BioAssay (NCI)
The panel holds about 79,000 compounds, 15% with a hit somewhere; the sample as a whole holds those more often. A number with no mark means an inactive call. Calls of active or inactive are those of the source. No stated cut-off is given here; in the data, active means growth inhibition above about 70%; inactive means the rest.

Columns and labels:
[1] = NCI Yeast Anticancer Drug Screen. Data for the rad50 strain (AID 155);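 further: 0% = growth of vehicle-only cultures of the same strain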; details: S. cerevisiae rad50 strain growth inhibition, hits give high values
In short: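 Compounds were tested on a yeast strain with an engineered DNA damage repair alteration; the reported value is growth inhibition normalised to vehicle treatment.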

[2] = NCI Yeast Anticancer Drug Screen. Data for the mec2-1 strain (AID 157); details: S. cerevisiae mec2-1 strain, hits give high values
In short: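 Yeast mec2-1 mutant treated with compound. Readout: growth inhibition vs vehicle controls.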

[3] = NCI Yeast Anticancer Drug Screen. Data for the sgs1 mgt1 strain (AID 161);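 further: 0% = growth of cultures given vehicle only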; details: S. cerevisiae sgs1 mgt1 strain, hits give high values
In short: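 Inhibition of yeast growth, normalised to vehicle-treated controls, is reported for a strain bearing genetic alterations in DNA damage repair.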

[4] = NCI Yeast Anticancer Drug Screen. Data for the cln2 rad14 strain (AID 165);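 further: 0% = growth equal to vehicle treated cultures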; details: S. cerevisiae cln2 rad14 strain, hits give high values
In short: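 cln2 rad14 yeast strain; compound exposure; growth inhibition read vs vehicle controls.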

[5] = NCI Yeast Anticancer Drug Screen. Data for the bub3 strain (AID 167); details: S. cerevisiae bub3 mutant strain, hits give high values
In short: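 Growth of a checkpoint-deficient yeast mutant is measured after compound exposure. Values represent inhibition relative to vehicle.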

[6] = NCI Yeast Anticancer Drug Screen. Data for the mlh1 rad18 strain (AID 175); details: S. cerevisiae mlh1 rad18 strain growth inhibition, hits give high values
In short: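 Yeast w/ defined DNA-repair lesions; compound exposure; growth vs vehicle controls → % inhibition.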

[7] = at 5.0 µM (retest, dose inferred, filed as 0.5)
[8] = at 50.0 µM (retest, dose inferred, filed as 5.0)

SMILES | growth inhibition [1, 7] [%] | growth inhibition [1, 8] | growth inhibition ([1]; at 50.0 µM) | growth inhibition [2, 7] | growth inhibition [2, 8] | growth inhibition ([2]; at 50.0 µM) | growth inhibition [3, 7] [%] | growth inhibition [3, 8] | growth inhibition ([3]; at 50.0 µM) | growth inhibition [4, 7] [%] | growth inhibition [4, 8] | growth inhibition ([4]; at 50.0 µM) | growth inhibition [5, 7] [%] | growth inhibition [5, 8] | growth inhibition ([5]; at 50.0 µM) | growth inhibition [6, 7] [%] | growth inhibition [6, 8] | growth inhibition ([6]; at 50.0 µM)
O=C(CCc1ccccc1)COC(=O)c1ccc([N+](=O)[O-])cc1 | -13 | -14% | -10.4% | -2% | -25% | 3.45% | -6 | 8% | -3.6% | -26 | -14% | 10.9% | -1 | -7% | 55% | -15 | -23% | 16.4%
O=C1C(=O)c2cc(Cl)ccc2-c2ccc(Cl)cc21 | 20 | 90% (active) | 91% (active) | 30% | 95% (active) | 93.9% (active) | 33 | 95% (active) | 94% (active) | -4 | 94% (active) | 88.5% (active) | 56 | 94% (active) | 86.6% (active) | 30 | 95% (active) | 93.5% (active)
CCCCCCCCCCCCCCC[C@@H](O)C[N+](C)(C)CCO | 28 | 98% (active) | 90.5% (active) | 91% (active) | 99% (active) | 92.8% (active) | 50 | 98% (active) | 90% (active) | 42 | 98% (active) | 88.5% (active) | 69 | 98% (active) | 87.1% (active) | 57 | 98% (active) | 92.3% (active)
O=S(=O)(OCC#CCOS(=O)(=O)c1ccc(Cl)c(Cl)c1)c1ccc(Cl)c(Cl)c1 | -1 | 32% | 28.8% | -1% | 41% | 44% | -6 | 63% | 54.7% | 1 | 8% | 75.2% (active) | -4 | 32% | 35.3% | 7 | 37% | 48.2%
CNC(=O)c1cc(NC(=O)c2ccc(C(=O)Nc3cc(C(=O)NC)cc(C4=NCCN4)c3)cc2)cc(C2=NCCN2)c1 | 3 | -3% | 98.8% (active) | 11% | 1% | 99.6% (active) | -6 | -3% | 99.3% (active) | 0 | 8% | 92.8% (active) | 5 | 1% | 98.7% (active) | 2 | -19% | 98.6% (active)
COc1cc(C(Sc2ccccc2C(=O)O)Sc2ccccc2C(=O)O)ccc1O | 9 | 91% (active) | 95.5% (active) | 12% | 88% (active) | 95.6% (active) | 21 | 94% (active) | 97.4% (active) | 8 | 93% (active) | 81.6% (active) | 12 | 97% (active) | 87.9% (active) | 14 | 95% (active) | 98.5% (active)
CCOC(=O)/C(=C\c1ccccc1)C(=O)CCN1CCOCC1 | 37 | 99% (active) | 95.5% (active) | 24% | 99% (active) | 84.5% (active) | 12 | 99% (active) | 41% | 45 | 99% (active) | 75.9% (active) | 20 | 99% (active) | 76% (active) | 10 | 99% (active) | 84.8% (active)
